Among the data in ChEMBL document CHEMBL3988442, “University of Dundee, Small-Polar-MMV Screening Library” (2021) are Percent Effect values, retold here.

For some of these results: Potency and affinity values are given separately.

Set-up in all cases: scale not given: direction of the effect not stated beside the values
The target of assay [1] is Protein translocase subunit SecA (Escherichia coli (strain K12)) (UniProt P10408). The experiment in a line: Assay to Identify E. coli SecA ATPase Inhibitors. Conditions: 30 µM. In kind it is functional.
Chain of Protein translocase subunit SecA (Escherichia coli (strain K12)) (P10408 whole entry): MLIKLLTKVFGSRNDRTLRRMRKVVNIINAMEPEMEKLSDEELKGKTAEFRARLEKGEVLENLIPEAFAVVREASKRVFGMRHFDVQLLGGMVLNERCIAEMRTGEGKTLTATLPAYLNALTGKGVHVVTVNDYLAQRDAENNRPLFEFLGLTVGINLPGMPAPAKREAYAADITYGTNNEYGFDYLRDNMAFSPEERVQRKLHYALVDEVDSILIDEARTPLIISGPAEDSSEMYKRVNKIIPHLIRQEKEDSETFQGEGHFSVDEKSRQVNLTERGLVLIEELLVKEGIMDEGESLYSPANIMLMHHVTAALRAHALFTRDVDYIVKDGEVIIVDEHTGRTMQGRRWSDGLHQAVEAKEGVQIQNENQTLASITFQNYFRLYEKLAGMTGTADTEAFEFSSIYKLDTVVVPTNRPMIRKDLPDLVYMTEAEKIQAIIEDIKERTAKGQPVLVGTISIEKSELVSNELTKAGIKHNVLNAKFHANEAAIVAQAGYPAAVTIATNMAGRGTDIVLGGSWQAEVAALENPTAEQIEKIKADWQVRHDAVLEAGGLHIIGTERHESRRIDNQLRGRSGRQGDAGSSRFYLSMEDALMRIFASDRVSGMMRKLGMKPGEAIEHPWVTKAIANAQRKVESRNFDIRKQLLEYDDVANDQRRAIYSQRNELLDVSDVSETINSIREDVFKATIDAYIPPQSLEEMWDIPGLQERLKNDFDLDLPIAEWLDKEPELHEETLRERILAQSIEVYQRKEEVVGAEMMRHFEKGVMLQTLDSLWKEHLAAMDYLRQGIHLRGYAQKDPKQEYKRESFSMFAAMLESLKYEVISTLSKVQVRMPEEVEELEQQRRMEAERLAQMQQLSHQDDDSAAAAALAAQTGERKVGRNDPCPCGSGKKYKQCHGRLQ
The target in assay [2] is T1, Ubiquitin-activating enzyme e1, putative (Leishmania donovani (strain BPK282A1)) (UniProt E9BSI1).
T1 sequence (whole entry): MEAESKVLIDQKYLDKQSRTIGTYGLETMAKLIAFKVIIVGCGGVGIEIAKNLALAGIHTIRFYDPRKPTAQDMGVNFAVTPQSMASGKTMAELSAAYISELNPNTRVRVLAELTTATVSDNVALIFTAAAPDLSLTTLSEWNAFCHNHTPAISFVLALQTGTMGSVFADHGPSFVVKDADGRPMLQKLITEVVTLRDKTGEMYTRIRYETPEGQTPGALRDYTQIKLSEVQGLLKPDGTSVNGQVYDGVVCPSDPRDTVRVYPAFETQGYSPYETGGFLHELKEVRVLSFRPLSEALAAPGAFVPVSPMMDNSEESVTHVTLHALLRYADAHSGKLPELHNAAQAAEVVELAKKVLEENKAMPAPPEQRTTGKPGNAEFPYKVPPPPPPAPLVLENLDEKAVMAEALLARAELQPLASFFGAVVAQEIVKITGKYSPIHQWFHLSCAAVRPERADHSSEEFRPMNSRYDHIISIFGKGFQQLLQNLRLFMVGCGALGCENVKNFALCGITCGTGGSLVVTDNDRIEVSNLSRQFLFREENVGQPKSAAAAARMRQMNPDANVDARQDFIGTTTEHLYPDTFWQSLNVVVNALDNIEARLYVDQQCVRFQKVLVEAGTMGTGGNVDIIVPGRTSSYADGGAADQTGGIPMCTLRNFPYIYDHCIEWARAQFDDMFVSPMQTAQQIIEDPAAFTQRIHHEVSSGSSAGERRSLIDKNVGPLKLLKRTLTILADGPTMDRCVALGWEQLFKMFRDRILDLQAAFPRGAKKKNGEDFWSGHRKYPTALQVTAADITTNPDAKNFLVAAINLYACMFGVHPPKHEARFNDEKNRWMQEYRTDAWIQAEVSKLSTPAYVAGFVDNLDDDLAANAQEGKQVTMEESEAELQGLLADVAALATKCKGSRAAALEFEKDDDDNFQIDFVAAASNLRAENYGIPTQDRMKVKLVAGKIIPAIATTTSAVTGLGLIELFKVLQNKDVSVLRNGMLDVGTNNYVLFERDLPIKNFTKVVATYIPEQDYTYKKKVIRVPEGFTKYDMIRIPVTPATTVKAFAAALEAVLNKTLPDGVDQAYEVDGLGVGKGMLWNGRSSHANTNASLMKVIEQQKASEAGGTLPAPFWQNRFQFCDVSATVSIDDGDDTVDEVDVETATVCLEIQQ
In words: Leishmania donovani Ubiquitin Activating Enzyme (LdE1). In kind it is functional. Particulars: 30 µM.

For assay [3], the target named is AMP-activated protein kinase, AMPK (Homo sapiens) (UniProt P54646+O43741+P54619+Q9UGJ0+Q9Y478+Q13131+Q9UGI9). In words: AMP-dependent Kinase enzyme assay. An in vitro enzyme assay that detects ADP turnover that is directly proportional to AMPK activity. This uses naive AMPK that is activated during the assay with MK-8722. In kind it is functional. Particulars: 30 µM.

In assay [4] the target is Sialic acid-binding Ig-like lectin 9 (Homo sapiens) (UniProt Q9Y336). In words: Hs-Siglec9 ALPHAscreen SOP 20170721. Particulars: 10 µM.
Chain of Sialic acid-binding Ig-like lectin 9 (Homo sapiens) (Q9Y336 whole entry): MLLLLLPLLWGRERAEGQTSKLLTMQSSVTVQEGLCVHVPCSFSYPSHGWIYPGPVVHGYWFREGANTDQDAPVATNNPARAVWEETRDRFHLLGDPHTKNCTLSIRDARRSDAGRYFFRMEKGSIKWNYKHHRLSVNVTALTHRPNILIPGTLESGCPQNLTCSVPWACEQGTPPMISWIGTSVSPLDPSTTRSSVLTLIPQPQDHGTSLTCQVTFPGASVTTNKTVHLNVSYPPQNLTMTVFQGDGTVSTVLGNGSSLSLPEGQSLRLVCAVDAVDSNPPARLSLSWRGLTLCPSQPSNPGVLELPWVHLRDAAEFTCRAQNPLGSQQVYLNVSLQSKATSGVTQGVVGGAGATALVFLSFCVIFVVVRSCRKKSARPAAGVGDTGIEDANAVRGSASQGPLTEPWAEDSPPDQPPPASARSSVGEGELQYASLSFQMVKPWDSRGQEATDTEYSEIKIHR
A further assay concerns Trypanosoma cruzi. The experiment in a line: Trypanosoma cruzi phosphomannomutase and mannose-1-phosphate guanylyltransferase assay. Type of assay: functional. Conditions: 10 µM.
The target in assay [5] is T2, Arginase-2, mitochondrial (Homo sapiens) (UniProt P78540).
T2 sequence (whole entry): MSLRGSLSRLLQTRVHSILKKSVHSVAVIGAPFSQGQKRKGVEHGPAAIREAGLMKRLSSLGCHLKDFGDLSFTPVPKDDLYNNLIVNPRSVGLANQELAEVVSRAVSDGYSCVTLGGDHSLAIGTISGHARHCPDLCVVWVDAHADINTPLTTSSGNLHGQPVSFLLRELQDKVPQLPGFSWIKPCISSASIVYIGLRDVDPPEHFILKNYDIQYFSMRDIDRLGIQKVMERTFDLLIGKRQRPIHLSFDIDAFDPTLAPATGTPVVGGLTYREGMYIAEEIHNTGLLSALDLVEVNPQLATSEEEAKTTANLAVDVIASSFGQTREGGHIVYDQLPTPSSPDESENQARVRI
The experiment in a line: in vitro enzyme assay to detect the production of urea directly proportional to the activity of Arginase II. Further: in the data most compounds retested in dose-response had high values. Type of assay: functional. Particulars: 33.3 µM.

In assay [6] the target is T3, Proteasome subunit beta (Trypanosoma cruzi) (UniProt O96673).
T3 sequence (whole entry): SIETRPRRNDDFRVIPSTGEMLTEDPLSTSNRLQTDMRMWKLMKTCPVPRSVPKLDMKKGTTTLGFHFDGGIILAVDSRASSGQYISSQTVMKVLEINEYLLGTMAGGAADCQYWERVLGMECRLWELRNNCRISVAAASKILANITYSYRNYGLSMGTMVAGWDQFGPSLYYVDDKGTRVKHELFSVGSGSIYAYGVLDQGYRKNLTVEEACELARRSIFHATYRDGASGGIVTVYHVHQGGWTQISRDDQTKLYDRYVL
In words: Trypanosoma cruzi proteasome chymotrypsin-like activity (TcProtChymo) assay. Further: in the data most compounds retested in dose-response had high values. Type of assay: functional. Conditions: 9.37 µM.

For a further assay, the species on record is Homo sapiens. In words: To identify inhibition of the IFN signalling (Jak-Stat) pathway via expression of an eGFP reporter gene under the control of an IFN-stimulated response element (ISRE) containing MxA promoter. Conditions: 30 µM. In kind it is functional.
For assay [7], the target named is T4, Tyrosyl-tRNA synthetase, putative (Trypanosoma cruzi (strain CL Brener)) (UniProt Q4DSP6).
T4 sequence (whole entry): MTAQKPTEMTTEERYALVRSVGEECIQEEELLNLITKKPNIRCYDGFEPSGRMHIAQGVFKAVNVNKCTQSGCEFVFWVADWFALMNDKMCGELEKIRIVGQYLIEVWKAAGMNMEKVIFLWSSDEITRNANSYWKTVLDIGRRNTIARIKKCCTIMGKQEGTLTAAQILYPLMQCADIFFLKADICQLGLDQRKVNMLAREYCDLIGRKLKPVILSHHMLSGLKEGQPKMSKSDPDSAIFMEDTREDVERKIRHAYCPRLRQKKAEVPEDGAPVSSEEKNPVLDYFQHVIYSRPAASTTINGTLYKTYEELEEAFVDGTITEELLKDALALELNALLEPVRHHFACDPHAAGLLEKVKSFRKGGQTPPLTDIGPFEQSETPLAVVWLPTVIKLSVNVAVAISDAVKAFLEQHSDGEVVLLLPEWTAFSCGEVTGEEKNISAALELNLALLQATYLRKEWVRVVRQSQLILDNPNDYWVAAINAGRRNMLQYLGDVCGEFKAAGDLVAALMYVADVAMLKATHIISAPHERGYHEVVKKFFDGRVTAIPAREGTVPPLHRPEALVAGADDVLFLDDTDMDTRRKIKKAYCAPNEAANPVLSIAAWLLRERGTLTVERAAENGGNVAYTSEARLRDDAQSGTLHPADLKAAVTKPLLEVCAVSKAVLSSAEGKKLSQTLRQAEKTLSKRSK
In words: Trypanosoma cruzi tyrosyl tRNA synthetase (TcYRS) _High Tyrosine SOP. Further: in the data most compounds retested in dose-response had high values. Type of assay: functional. Particulars: 30 µM.

In assay [8] the target is T4, Tyrosyl-tRNA synthetase, putative (Trypanosoma cruzi (strain CL Brener)). In words: Trypanosoma cruzi tyrosyl tRNA synthetase (TcYRS) SOP. Particulars: 30 µM. Type of assay: functional.
The target in assay [9] is Chromo domain-containing protein 1 (Saccharomyces cerevisiae (strain ATCC 204508 / S288c) (Baker's yeast)) (UniProt P32657). In words: ScCHD-1 Enzyme Inhibition Assay. Further: in the data most compounds retested in dose-response had high values. Particulars: 30 µM. Type of assay: functional.
Chain of Chromo domain-containing protein 1 (Saccharomyces cerevisiae (strain ATCC 204508 / S288c) (Baker's yeast)) (P32657 whole entry, the tested form may be a part): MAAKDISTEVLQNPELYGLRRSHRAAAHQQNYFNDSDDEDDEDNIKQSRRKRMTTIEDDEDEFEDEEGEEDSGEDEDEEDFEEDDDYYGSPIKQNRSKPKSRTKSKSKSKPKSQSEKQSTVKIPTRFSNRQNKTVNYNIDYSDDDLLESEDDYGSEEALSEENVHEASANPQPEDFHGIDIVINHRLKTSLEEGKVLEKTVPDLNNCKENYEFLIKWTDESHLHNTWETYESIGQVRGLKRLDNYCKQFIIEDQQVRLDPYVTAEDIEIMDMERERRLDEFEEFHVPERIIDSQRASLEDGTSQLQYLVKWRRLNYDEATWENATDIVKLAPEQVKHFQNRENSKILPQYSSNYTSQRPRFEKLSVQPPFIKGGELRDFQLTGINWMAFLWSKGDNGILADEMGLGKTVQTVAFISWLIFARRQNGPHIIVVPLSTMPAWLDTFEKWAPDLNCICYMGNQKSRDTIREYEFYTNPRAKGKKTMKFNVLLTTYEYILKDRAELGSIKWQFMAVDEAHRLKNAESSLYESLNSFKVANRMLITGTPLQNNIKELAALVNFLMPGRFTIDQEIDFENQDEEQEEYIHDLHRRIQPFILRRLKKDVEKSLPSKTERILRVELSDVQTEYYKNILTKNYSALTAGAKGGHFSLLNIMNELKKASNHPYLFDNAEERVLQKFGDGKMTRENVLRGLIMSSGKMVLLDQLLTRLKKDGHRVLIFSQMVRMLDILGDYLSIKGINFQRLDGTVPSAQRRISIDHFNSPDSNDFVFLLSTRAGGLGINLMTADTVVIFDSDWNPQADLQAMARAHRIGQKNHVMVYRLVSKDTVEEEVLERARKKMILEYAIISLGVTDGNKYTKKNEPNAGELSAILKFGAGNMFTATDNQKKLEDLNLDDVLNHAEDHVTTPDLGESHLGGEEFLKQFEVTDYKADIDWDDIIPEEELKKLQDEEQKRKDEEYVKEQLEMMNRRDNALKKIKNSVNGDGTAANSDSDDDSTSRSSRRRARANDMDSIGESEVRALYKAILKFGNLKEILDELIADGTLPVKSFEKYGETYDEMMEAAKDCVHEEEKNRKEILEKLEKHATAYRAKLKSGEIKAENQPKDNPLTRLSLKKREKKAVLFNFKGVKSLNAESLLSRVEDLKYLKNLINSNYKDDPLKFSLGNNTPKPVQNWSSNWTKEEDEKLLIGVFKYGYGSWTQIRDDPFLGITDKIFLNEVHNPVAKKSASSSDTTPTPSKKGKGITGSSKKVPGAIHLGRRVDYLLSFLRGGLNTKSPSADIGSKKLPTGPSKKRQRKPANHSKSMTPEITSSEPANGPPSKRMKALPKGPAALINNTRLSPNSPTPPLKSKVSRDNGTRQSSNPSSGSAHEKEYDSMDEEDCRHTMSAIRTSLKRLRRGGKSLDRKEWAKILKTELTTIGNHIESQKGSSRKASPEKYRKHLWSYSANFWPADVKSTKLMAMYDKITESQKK

With `CCc1nc(C(=O)N2CCN(C)CC2C)nn1-c1ccccc1Cl` (stereo unspecified), the Percent Effect in assay [1] was -3.02%; in assay [2], 15.8%; in assay [3], 15.7%; in [4], -9.77%; with Trypanosoma cruzi it was -7.19%; in assay [5], 0.36%. The Percent Effect in [6] was 8.04%; in the assay filed under Homo sapiens, 12.9%; in assay [7], 5.42%; in assay [8] it was 11.1%; in assay [9], -9.77%.

On to `CN(Cc1ccco1)Cc1ccccc1CNC(=O)c1ccc[nH]1`, for which the Percent Effect in assay [1] was 0.847%; in assay [2] it was -10.8%; in [3], -0.911%; in [4], 10%; in the assay on Trypanosoma cruzi, 2.32%; in [5] it was 14.3%. The Percent Effect in [6] was 9.31%; in the assay listed under Homo sapiens, 19.5%; in assay [7], 3.7%; in [8], 12.2%; in assay [9], -4.76%.

With `CCOC(CC)C(=O)NCCC(=O)N1CCN(c2ncccn2)CC1` (stereo unspecified), the Percent Effect in assay [1] was -2.66%; in assay [2] it was 2.63%; in assay [3], 4.87%; in [4], 5.24%; in the assay with Trypanosoma cruzi it was 5.94%; in assay [5] it was 0%. Also, the Percent Effect in assay [6] stood at 7.19%; in the assay listed under Homo sapiens, 0.555%; in [7], 3.19%; in [8], 5.2%; in [9], 1.78%.

`CN(CC(=O)N1CCC(Oc2ccccc2)CC1)c1cnccn1`: the Percent Effect is -3.37% in assay [1]; 21.6% in assay [2]; -3.35% in assay [3]; 7.97% in [4]; 4.74% in the assay on Trypanosoma cruzi; 2.4% in [5]. Also, the Percent Effect in assay [6] is 5.75%; in the assay filed under Homo sapiens it was 18.1%; in [7] it was 5.94%; in assay [8], 25.6%; in [9], -8.13%.

For the compound `O=C1CN(Cc2nnc(-c3ccc(Br)cc3)o2)CCN1`, the Percent Effect in assay [1] is 0.69%; in assay [2], 18.1%; in assay [3] it was -9.97%; in assay [4] it was 2.35%; in the assay on Trypanosoma cruzi, 2.04%; in assay [5], -1.77%. The Percent Effect in assay [6] is 15.6%; in the assay listed under Homo sapiens, 11.5%; in assay [7], 2.1%; in [8] it was 2.56%; in [9], -3.39%.

Turning to `O=C(CCn1ccccc1=O)Nc1ccc(F)c(Cl)c1`, the Percent Effect in assay [1] was -5.08%; in assay [2] it was 8.11%; in assay [3] it was -4.38%; in assay [4] it was 0.784%; in the assay with Trypanosoma cruzi, -2.44%; in assay [5], 3.72%. Also, the Percent Effect in [6] was 10.7%; in the assay listed under Homo sapiens, -1.47%; in [7], 4.3%; in assay [8] it was 6.17%; in [9], -7.68%.

`O=C(NCC1CC1)C1CN(C(=O)c2cccnc2)CC12CCOCC2` (stereo unspecified): the Percent Effect in assay [1] was -0.919%; in assay [2] it was 13%; in [3], 2.21%; in assay [4], 6.47%; with Trypanosoma cruzi it was -0.296%; in [5] it was -0.645%. For the same compound, the Percent Effect in assay [6] is 13.6%; in the assay filed under Homo sapiens it was 18.6%; in assay [7] it was 5.29%; in [8], 14.1%; in assay [9], -4.19%.

In the case of `OCC1CCCN1c1cc(N2CCc3ccccc3C2)ncn1` (stereo unspecified), the Percent Effect in [1] is -5.73%; in assay [2], 5.2%; in [3], -4.03%; in assay [4], -9.93%; in the assay on Trypanosoma cruzi, 8.13%; in assay [5], -6.95%. The Percent Effect in assay [6] is 7.84%; in the assay filed under Homo sapiens, -3.87%; in [7] it was 3.81%; in assay [8], 14.1%; in assay [9], -20.3%.

In the case of `Cn1c(Cn2ccnc2)nnc1C1CCN(C(=O)C2(C)CC2)CC1`, the Percent Effect in [1] was -1.61%; in [2] it was 11%; in assay [3], -0.77%; in [4], 4.51%; in the assay on Trypanosoma cruzi, -2.98%; in assay [5] it was -4.39%. The Percent Effect was 21% in assay [6]; 17% in the assay listed under Homo sapiens; 5.21% in [7]; 18.5% in assay [8]; -5.12% in [9].

Take `Cn1cccc1CN1CCC2(CCCN(C(=O)Cc3cccnc3)C2)C1` (stereo unspecified): the Percent Effect in assay [1] was -2.25%; in [2], 0%; in assay [3], -2.27%; in assay [4] it was -5.33%; with Trypanosoma cruzi, -2.07%; in assay [5], -4.52%. Besides, the Percent Effect in [6] was 1.39%; in the assay listed under Homo sapiens, 2.23%; in [7] it was -2.12%; in assay [8], -6.41%; in assay [9], -7.07%.

As to `COCc1nc(C(=O)N2CCCCC2Cn2cc(C)cn2)cs1` (stereo unspecified), the Percent Effect is -5.14% in [1]; -2.6% in assay [2]; 6.14% in assay [3]; -7.79% in [4]; -5.19% in the assay on Trypanosoma cruzi; -1.47% in [5]. Also, the Percent Effect in assay [6] is 5.42%; in the assay listed under Homo sapiens, 6.8%; in assay [7] it was -1.91%; in assay [8], -4.71%; in [9], -21.5%.
